Screening results from PubChem BioAssay.
NOMO-1 viab – STK33 inhibitor candidate reducing NOMO-1 cell viability; inhibition, % (concentration not given with the values); NOMO-1 AML viability, CellTiter-Glo luminescence, 72 h; 7.5% of 37,000 active; in the data active = inhibition above about 80%; inconclusive = no clear call, values can overlap the other calls
Shh pathway inh – Sonic Hedgehog pathway inhibition. Shh-LIGHT2 Gli-luciferase reporter, 30 h. inhibition, % (concentration not given with the values). 2.1% of 22,000 active;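 active = mean inhibition across valid replicates above about 65%, limit read from the data; inconclusive = mean under the limit, yet half or more replicates past it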;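 also: pathway switched on by Shh-conditioned medium diluted 1 in 25 in low serum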
MITF inhib – inhibitors of MITF. 0.28% of 37,000 active. TRPM1 promoter luciferase, luminescence, 24 h. inhibition, % (concentration not given with the values); in the data active = inhibition above about 85%; inconclusive = no clear call, values can overlap the other calls; inactive = below about 68%;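 also: human melanocyte line stably carrying TRPM1 promoter luciferase reporter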
Numbers without * were called inactive; ? = inconclusive; . = no result shown; ! = a repeat was not active. This is a sample that favours compounds with a hit; in the whole collection about 7.8% have one here.

SMILES	NOMO-1 viab	Shh pathway inh	MITF inhib
C/C=C1\C(O[C@@H]2O[C@H](CO)[C@@H](O)[C@H](O)[C@H]2O)OC=C(C(=O)OC)C1CC(=O)OC[C@@H]1[C@H](C)[C@@H](OC(=O)CC2C(C(=O)OC)=COC(O[C@@H]3O[C@H](CO)[C@@H](O)[C@H](O)[C@H]3O)/C2=C\C)C[C@H]1C(CO)CO (stereo partly specified)	.	-13.8	.
COc1ccc(NC(=O)CNC(=O)c2ccco2)cc1	34.1	.	-57.5
CCn1c(SCc2nc3ccccc3c(=O)[nH]2)nnc1-c1ccccc1F	9.2	.	-27.9
COc1ccc(SC(=O)c2cc(C)n(Cc3c(Cl)cccc3Cl)n2)cc1	-0.4	24.7	5.8
O=C(/C=C/c1ccccc1)Oc1ccc2ccccc2c1	23.0	.	9.5
C[C@@H]1CN([C@H](C)CO)C(=O)Cc2cc(NC(=O)Nc3ccccc3)ccc2O[C@@H]1CN(C)Cc1ccc(-c2ccccc2)cc1	107.0*	4.4	12.7
CCN(CC(=O)Nc1cccc(C(F)(F)F)c1)S(=O)(=O)c1ccc(C)cc1	-15.1	.	9.5
C[C@H](CO)N1C[C@H](C)[C@H](CN(C)Cc2ccccc2)Oc2c(NC(=O)Nc3ccc4c(c3)OCO4)cccc2C1=O	84.2*	-42.4	-0.7
O=C1c2oc3ccccc3c(=O)c2C(c2cccc(Oc3ccccc3)c2)N1CCCO (stereo unspecified)	7.5	.	7.0
COc1ccc(S(=O)(=O)N(C)C[C@H]2Oc3ccc(NC(=O)NC4CCCCC4)cc3CC(=O)N([C@@H](C)CO)C[C@H]2C)cc1	-5.1	10.3	-7.7
O=C(NCc1cccnc1)c1ccc(Cl)c(S(=O)(=O)N2CCOCC2)c1	12.6	.	-16.9
C[C@@H]1CN([C@@H](C)CO)C(=O)c2cc(NC(=O)Nc3ccc4c(c3)OCO4)ccc2O[C@H]1CN(C)Cc1ccc(Oc2ccccc2)cc1	26.3	.	9.0
CCCc1c(C(=O)OCC)c(C(=O)OCC)c2c(-c3ccccc3)nc(N3CCOCC3)nn12	?	78.4*	25.1
O=C(CSc1nc(-c2ccccc2)cc(C(F)(F)F)n1)Nc1ccc2c(c1)CCC2	11.9	.	-28.2
O=C(Cn1ncc2ccccc2c1=O)Nc1cccc([N+](=O)[O-])c1	-7.2	.	9.6
CC(C)NC(=O)Nc1cccc2c1O[C@H](CN(C)Cc1ccc(C(=O)Nc3ccccc3N)cc1)[C@H](C)CN([C@@H](C)CO)C2=O	139.4*	.	17.1
COc1ccc(S(=O)(=O)Nc2ccc3c(c2)C(=O)N([C@@H](C)CO)C[C@@H](C)[C@H](CN(C)Cc2ccc(-c4ccccc4)cc2)O3)cc1	122.2*	15.4	34.9
COc1ccc(S(=O)(=O)N(C)CC(=O)Nc2ccccc2Br)cc1Cl	19.2	.	2.2
C[C@H]1CN([C@@H](C)CO)C(=O)c2cccc(NC(=O)Nc3cccc4ccccc34)c2O[C@H]1CN(C)Cc1ccc(Cl)c(Cl)c1	?	5.1	43.3
C[C@@H]1CN([C@H](C)CO)C(=O)Cc2cc(NC(=O)c3ccncc3)ccc2O[C@H]1CN(C)Cc1ccc(C(=O)Nc2ccccc2N)cc1	29.2	.	-9.3
COc1ccccc1OCC(=O)Nc1ccc(C)cc1[N+](=O)[O-]	22.6	.	-61.5
C[C@@H]1CCCCO[C@H](CN(C)Cc2ccc(C(F)(F)F)cc2)[C@@H](C)CN([C@H](C)CO)C(=O)c2cc(NS(=O)(=O)c3ccc(F)cc3)ccc2O1	100.4*	5.9	23.8
Cc1cc(C)c(NC(=O)CN(C)S(=O)(=O)c2ccc(F)cc2)c(C)c1	-4.2	.	-8.4
On1c(-c2ccccc2Cl)nc2c1CCc1nonc1-2	-10.2	-9.8	-10.0
O=C(O)CCc1ccc(-c2cccs2)n1-c1cc(Cl)ccc1O	39.3	.	14.6
SMILES	NOMO-1 viab	Shh pathway inh	MITF inhib
C[C@@H]1CN([C@@H](C)CO)C(=O)Cc2cc(NC(=O)Nc3ccc4c(c3)OCO4)ccc2O[C@@H]1CN(C)Cc1ccc(Oc2ccccc2)cc1	106.6*	47.5	35.0
C[C@H]1CN([C@@H](C)CO)C(=O)c2cc(NC(=O)Cc3cn(C)c4ccccc34)ccc2O[C@@H]1CN(C)Cc1ccc(Oc2ccccc2)cc1	94.5*	.	24.9
C[C@@H]1CN([C@@H](C)CO)C(=O)c2cccc(NC(=O)c3nc4ccccc4s3)c2O[C@H]1CN(C)S(=O)(=O)c1ccc(Cl)cc1	92.9*	-14.4	28.2
S=C(NC1CCCCC1)C(=S)NC1CCCCC1	33.9	-22.1	-44.5
O=C1/C(=C/c2ccccn2)CC/C1=C\c1ccccn1	134.7*	.	-2.8
Nc1ncnc(NCCCN2CCOCC2)c1[N+](=O)[O-]	25.4	.	-38.1
CCOc1c(OC)cc(Cl)cc1C1NC(=O)NC(C)=C1C(=O)Nc1ccccc1C(=O)OC (stereo unspecified)	23.8	.	-18.5
C[C@@H]1CCCCO[C@@H](CN(C)C(=O)c2ccccc2)[C@@H](C)CN([C@H](C)CO)C(=O)c2cc(NC(=O)c3ccccc3)ccc2O1	14.8	.	-1.0
C[C@@H]1CN([C@H](C)CO)C(=O)c2cc(NC(=O)Nc3ccc4c(c3)OCO4)ccc2O[C@@H]1CN(C)Cc1ccc(C(=O)Nc2ccccc2N)cc1	?	.	-5.1
C[C@@H]1CN([C@@H](C)CO)C(=O)c2cc(NC(=O)Cc3cn(C)c4ccccc34)ccc2O[C@H]1CN(C)Cc1ccc(Oc2ccccc2)cc1	55.5	-21.7	14.6
Cc1cc(C)c(NC(=O)CN(C)S(=O)(=O)c2ccccc2)c(C)c1	35.9	.	-19.2
COC(=O)c1c(NC(=O)c2ccc(N(C)S(=O)(=O)c3ccc(C)cc3)cc2)sc2c1CCCC2	-18.4	.	-5.2
C[C@@H]1CN([C@@H](C)CO)C(=O)c2cccc(NC(=O)Nc3ccccc3)c2O[C@H]1CN(C)Cc1ccc2c(c1)OCO2	88.6*	-35.9	41.5
CCOC(=O)c1ccc(NC(=O)Cn2c(=O)oc3ccccc32)cc1	-5.0	.	3.4
Cc1ccc(C)c(-n2nnnc2SCC(=O)Nc2ccc(F)cc2)c1	15.4	.	19.6
C[C@H]1CN([C@@H](C)CO)C(=O)Cc2cc(NS(C)(=O)=O)ccc2O[C@@H]1CN(C)Cc1ccc(Cl)c(Cl)c1	97.8*	27.8	14.7
C[C@H](CO)N1C[C@H](C)[C@@H](CN(C)Cc2ccncc2)Oc2ccc(NC(=O)Cc3cn(C)c4ccccc34)cc2C1=O	92.2*	2.8	23.2
Cc1ccc(S(=O)(=O)N(C)C[C@@H]2Oc3ccc(NC(=O)Nc4ccc(C(F)(F)F)cc4)cc3C(=O)N([C@H](C)CO)C[C@@H]2C)cc1	115.2*	16.5	65.2
O=c1[nH]nc(-c2ccccc2)c2ccccc12	13.2	18.7	-2.8
CC1(C)C(=O)C=C[C@@]2(C)C1CC(=O)[C@]1(C)C2CC[C@@]2(C)[C@H](c3ccoc3)OC(=O)[C@H]3O[C@]321 (stereo partly specified)	88.2*	23.8	69.2
CCOc1ccc(NC(=O)C(C)Sc2ncnc3sc(-c4ccccc4)cc23)cc1 (stereo unspecified)	8.0	.	-12.3
C=C1CC[C@@H]2[C@](C)(CO)[C@H](O)CC[C@@]2(C)[C@@H]1CC(O)C1=CCOC1=O (stereo partly specified)	105.7*	28.0	-21.8
